# From PubChem BioAssay (NCATS)
# Results filed as inconclusive are left out. Where a call stands in place of a potency, no number is given. Calls of active or inactive are those of the source. Calls come from the whole dose curve; as a rule, active = well fitted cell-killing curve with a large enough effect; inconclusive = small, poorly fitted or top-dose-only effect; inactive = flat fitted curve, though single readings scatter.
# Experiment: qHTS of pediatric cancer cell lines to identify multiple opportunities for drug repurposing: Primary screen for BT-12 cells (AID 1347101); note: nearly all actives have a fitted effect of over 25% in size
# Settings: BT-12 viability, CellTiter-Glo luminescence, 48 h; series mostly up to 57.3 µM
# Text: Drug repurposing or repositioning has been offered as a strategy for drug development in oncology programs. This approach has special potential for childhood cancers and other rare or orphan diseases, where the expected return on new drug development has been a disincentive to pharmaceuticals.
# In this project we exploit the poly-pharmacology of drugs to discover new indications via phenotypic screening of a panel of 19 well-characterized cell lines derived from solid tumors seen in children and adolescents. The goal is to identify approved drugs with previously unrecognized anticancer properties that has the potential to reveal new mechanisms and biological processes involved in carcinogenesis or drug resistance. We employed a titration-based paradigm (quantitative high-throughput screening or qHTS), where all compounds were tested at multiple concentrations for their effect on cell viability. Concentration-response curves (CRCs) were derived directly from the primary screen, and both potency and efficacy values were used to identify compounds with robust bioactivity profiles. We screened the NIH Chemical Genomics Center (NCGC) Pharmaceutical Collection (NPC) and Mechanism Interrogation Plate (MIPE) small molecule collections of approved and investigational compounds against these cell lines; and measured metabolically active cells after 48 hours of compound treatment as a proxy for cell viability.
# Assay Submitter: Nathalia J. Martinez, National Center for Advancing Translational Sciences, National Institutes of Health, Rockville, MD, USA; email: natalia.martinez@nih.gov
# [1] Shen, M et al. Quantitative high-throughput phenotypic screening of pediatric cancer cell lines identifies multiple opportunities for drug repurposing. Oncotarget 2017 Dec 19;9(4):4758-4772. PMID 29435139.
# The cells were obtained from University of North Carolina (UNC), Pediatric Preclinical Testing Program (PPT), and Coriell Institute (CI).
# qHTS cell viability assay:
# Cells were assayed in growth media at a density of 500-1,000 cells/well. Five microliters of cells were dispensed into 1,536-well, white, solid-bottom, TC-treated plates (Greiner Bio One) using a multidrop dispenser and incubated at 37 degrees C, 5% CO2, under a humidified atmosphere for 5 hours. Twenty-three nanoliters of compounds and controls (neutral control DMSO or positive control bortezomib at final concentration of 2.3 µM) were subsequently transferred by Kalypsys pintool. For primary screens, the MIPE collection was tested at 11-point dilutions (final concentrations range from 0.78 nM to 46 µM) and the NPC collection at 8-point dilutions (final concentrations range from 0.59 nM to 46 µM). Compounds tested in follow-up screens were assayed at 11-point dilutions. Cells were incubated for 48 hours, followed by addition of 3 µL of CellTiter-Glo (Promega). After a 15 min incubation at room temperature, samples were analyzed for luminescence intensity using a ViewLux High-throughput CCD imager equipped with clear filters.
# Potency is the fitted concentration of half-maximal effect.
row,SMILES,Potency
1,NC1CC1c1ccccc1 (stereo not given),inactive
2,OCCCBr,inactive
3,COc1ccc(CC2NCCc3cc(OC)c(OC)cc32)cc1OC (stereo not given),inactive
4,O=[N+]([O-])c1c2ccccc2cc2ccccc12,inactive
5,C[C@@H]1CC[C@@]2(OC1)O[C@H]1C[C@H]3[C@@H]4CC=C5C[C@@H](O[C@@H]6O[C@H](CO)[C@@H](O[C@@H]7O[C@@H](C)[C@H](O)[C@@H](O)[C@@H]7O)[C@H](O)[C@@H]6O[C@@H]6O[C@@H](C)[C@H](O)[C@@H](O)[C@@H]6O)CC[C@]5(C)[C@@H]4CC[C@]3(C)[C@@H]1[C@H]2C,6.85 µM (active)
6,CC(N[C@H]1C[C@H]1c1ccccc1)c1ccc2c(c1)OCCO2 (stereo not given in full),inactive
7,COc1ccc2c(c[n+](C)c3c4cc5c(cc4ccc23)OCO5)c1OC,24.3 µM (active)
8,O=C(Nc1ccncc1)C(=O)c1cn(Cc2ccc(Cl)cc2)c2ccccc12,0.137 µM (active)
9,COc1cc2cc(c1Cl)N(C)C(=O)C[C@H](OC(=O)C(C)C)[C@]1(C)O[C@H]1[C@H](C)[C@@H]1C[C@@](O)(NC(=O)O1)[C@H](OC)C=CC=C(C)C2,0.0485 µM (active)
10,COCC1(CO)C(=O)C2CCN1CC2 (stereo not given),21.7 µM (active)
11,CCCN(CCC)c1c([N+](=O)[O-])cc(S(N)(=O)=O)cc1[N+](=O)[O-],28.2 µM (active)
12,O=C(O)COc1ccccc1,inactive
13,CC(C)N(CCNC(=O)CN1CCCC1=O)C(C)C,inactive
14,CC1(C)CC/C(=C/c2ccc(Cl)cc2)C1(O)Cn1cncn1 (stereo not given),inactive
15,C=CCON=C(C[C@H]1O[C@@H]2O[C@]3(C)CC[C@@H]4[C@H](C)CC[C@@H]([C@H]1C)[C@@]24OO3)[C@H]1O[C@@H]2O[C@]3(C)CC[C@H]4[C@H](C)CC[C@@H]([C@@H]1C)[C@@]24OO3,0.344 µM (active)
16,CCCC[N+]1(C)[C@H]2CC(OC(=O)[C@H](CO)c3ccccc3)C[C@H]1[C@H]1O[C@H]12 (stereo not given in full),inactive
17,CC(=O)Nc1ccc(OC[C@](C)(O)C(=O)Nc2ccc([N+](=O)[O-])c(C(F)(F)F)c2)cc1,inactive
18,Nc1c(Cl)c(Cl)c(Cl)c(Cl)c1Cl,inactive
19,COC(=O)[C@@H](N)CCCN=C(N)N[N+](=O)[O-],inactive
20,CC1=C(O)C(=O)C=C2C1=CC=C1[C@@]2(C)CC[C@@]2(C)[C@@H]3C[C@](C)(C(=O)O)CC[C@]3(C)CC[C@]12C,2.73 µM (active)

row,SMILES,Potency
1,NC1=NC(=O)N2CC12 (stereo not given),21.7 µM (active)
2,Clc1ccccc1C(c1ccccc1)(c1ccccc1)n1cccn1,inactive
3,Nc1ccc([N+](=O)[O-])cc1,inactive
4,C[C@@]12OC(=O)[C@]1([C@@H](O)[C@@H]1C=CCCC1)NC(=O)[C@H]2CCCl,0.137 µM (active)
5,O=S(=O)(O)C(F)(F)C(F)(F)C(F)(F)C(F)(F)C(F)(F)C(F)(F)C(F)(F)C(F)(F)F,inactive
6,CCC(=O)O[C@@H]1C=C2CCC3C(CCC4(C)C3CC[C@@H]4OC(=O)CC)C2CC1 (stereo not given in full),inactive
7,C[C@H]1CCCC=CC2C[C@H](O)C[C@@H]2[C@H](O)C=CC(=O)O1 (stereo not given in full),0.001 µM (active)
8,C[C@@H]1[C@H](O)[C@@H](C)C=CC=CCCC=CC=CC=CC=C[C@H](O[C@H]2O[C@@H](C)[C@H](O)[C@@H](N)[C@@H]2O)CC2O[C@](O)(C[C@@H](O)[C@H](O)CC[C@@H](O)C[C@@H](O)C[C@@H](O)CC(=O)O[C@H]1C)C[C@H](O)[C@H]2C(=O)O,inactive
9,O=C(Oc1ccc([N+](=O)[O-])cc1)N1CCC(C(O)(c2ccc3c(c2)OCO3)c2ccc3c(c2)OCO3)CC1,inactive
10,O=[N+]([O-])c1cc([N+](=O)[O-])c2ccccc2c1,inactive
11,c1cc2ccc3cccc4ccc(c1)c2c34,inactive
12,CC1=C(C(=O)O)N2C(=O)[C@@H](N)[C@H]2SC1,inactive
13,O=C(O)C(Cl)Cl,inactive
14,CC(C)(C)C(O)C(Oc1ccc(Cl)cc1)n1cncn1 (stereo not given),inactive
15,O=C1CCC[C@@H]2[C@H]3CCCN4CCC[C@@H](CN12)[C@@H]34,inactive
16,O=C(Nc1ccccc1-c1ccc(Cl)cc1)c1cccnc1Cl,inactive
17,Nc1ccc(Cl)cc1N,inactive
18,CSCC[C@@H](NC(=O)[C@@H](Cc1ccccc1)NC(=O)CNC(=O)CNC(=O)[C@@H](N)Cc1ccc(O)cc1)C(=O)O,inactive
19,c1ccc2c(CN3CCNCC3)cccc2c1,inactive
20,COc1cccc2c1[C@]13CCN(CC4CC4)[C@H](C2)[C@]1(OC)CCC(=O)C3,inactive
